Screens deposited in PubChem BioAssay by several laboratories.
Hits are enriched below; roughly 1.3% of the tested compounds scored in any of these assays.
CRFR2-BP ag – agonists of CRF-BP/CRF-R2 complex, primary screen, cell-based, HEK293, calcium dye fluorescence, uHTS | calcium dye fluorescence (FLIPR); percent of saturating CRF peptide response | activation, % at 13.2 µM | 350,000 compounds, 0.46% hits;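 active = activation of at least 50%, plus an integration ratio under a set limit after plate pattern correction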
Keap1 Nrf2 FP – Keap1-Nrf2 protein-protein interaction inhibitors, primary screen, biochemical, fluorescence polarization, single point; Kelch-like ECH-associated protein 1 (Homo sapiens), Q14145; Keap1 Kelch-Nrf2 peptide fluorescence polarization, 1536-well; inhibition, % at 9.4 µM; 340,000 compounds, 0.15% hits; in the data active = inhibition above about 12%;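 also: human Keap1 Kelch domain with fluorescein labeled Nrf2 9mer peptide probe; higher means more block of Keap1 binding to Nrf2 peptide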
Target sequence (Q14145 whole entry, looked up, the tested form may be a part): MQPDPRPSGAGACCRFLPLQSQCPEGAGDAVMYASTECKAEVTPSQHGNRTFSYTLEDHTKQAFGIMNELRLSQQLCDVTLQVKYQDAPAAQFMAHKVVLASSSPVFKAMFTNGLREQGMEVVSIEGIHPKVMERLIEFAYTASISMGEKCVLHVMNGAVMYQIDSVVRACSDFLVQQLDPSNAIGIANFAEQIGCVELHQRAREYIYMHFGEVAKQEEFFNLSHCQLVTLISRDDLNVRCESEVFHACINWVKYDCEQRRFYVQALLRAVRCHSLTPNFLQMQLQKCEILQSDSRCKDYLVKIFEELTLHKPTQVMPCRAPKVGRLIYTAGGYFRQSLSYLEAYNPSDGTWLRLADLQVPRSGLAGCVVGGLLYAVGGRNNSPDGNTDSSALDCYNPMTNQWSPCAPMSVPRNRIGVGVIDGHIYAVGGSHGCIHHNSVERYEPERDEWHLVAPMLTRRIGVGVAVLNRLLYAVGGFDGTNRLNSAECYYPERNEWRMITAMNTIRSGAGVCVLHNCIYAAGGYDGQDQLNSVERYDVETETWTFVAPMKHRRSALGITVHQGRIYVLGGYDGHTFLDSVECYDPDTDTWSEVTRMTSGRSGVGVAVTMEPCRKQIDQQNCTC
Cardiac RTF inh – cardiac RTF calcium sensitivity inhibitors, primary screen, biochemical, IANBD-TnC fluorescence, EC70 calcium; IANBD-labeled cardiac RTF, Ca2+ fluorescence; 340,000 compounds, 0.12% hits; AID 493244, 2011; inhibition, % at 7.15 µM; Troponin I, cardiac muscle (Homo sapiens) + Troponin T, cardiac muscle (Homo sapiens) + …;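 active = inhibition above the mean inhibition of all tested compounds plus 3 SD, cut at about 17% in these data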;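 also: assay run at fixed EC70 calcium of 1.6 mM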
CRFR2-BP antag – antagonists of CRF-BP/CRF-R2 complex, primary screen, cell-based, HEK293, calcium dye fluorescence, uHTS. CRF-induced calcium fluorescence. inhibition, % at 11.8 µM. 350,000 compounds, 0.59% hits;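 active = inhibition of the ligand-induced calcium signal above about 50% at the single tested concentration, limit read from the data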
C-LANA FP – inhibitors of KSHV C-LANA binding to DNA, primary screen, biochemical, fluorescence polarization, FAM-LBS DNA, MBP-C-LANA, single point; inhibition, % at 9 µM; 340,000 compounds, 0.078% hits; AID 504423, 2011;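 active = highest replicate inhibition at or above 60% at 9 µM, even if other replicates fall short; inactive = all replicates below 60% inhibition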
RTF Ca sens act – cardiac RTF calcium sensitivity activators, primary screen, biochemical, IANBD-TnC fluorescence, EC20 calcium; Troponin I, cardiac muscle (Homo sapiens) + Troponin T, cardiac muscle (Homo sapiens) + …; IANBD-labeled TnC RTF fluorescence at EC20 calcium; 0% EC20 calcium, 100% full calcium; activation, % at 7.2 µM; 340,000 compounds, 0.24% hits;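 active = activation above the mean over all tested compounds plus 3 SD, cut at about 30% in these data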;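 also: rise in fluorescence read as greater calcium sensitivity of cardiac thin filaments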
Large screens that a line does not name were inactive.

CC(C)[C@@H](N)C(=O)N/N=C/c1ccc2nccnc2c1	none
Cc1ccc(S(=O)(=O)N2CCC(c3nc4c(nnn4Cc4ccccc4)c(=O)[nH]3)CC2)cc1	CRFR2-BP antag 64 (no result: Cardiac RTF inh, RTF Ca sens act)
CC1(C)CC(=O)C2=C(C1)Nc1ccccc1NC2	CRFR2-BP ag 55
COc1ccccc1CNC(=O)COC(=O)c1ccco1	none
COC(=O)c1sc(NC(=S)NC(=O)c2ccccc2C)nc1C	CRFR2-BP ag 56
O=C1S/C(=C\c2ccc(N3CCOCC3)o2)C(=O)N1c1ccccc1	RTF Ca sens act 45
CCOC(=O)c1cc2c(C)nn(-c3ccccc3)c2s1	none
O=C(OCc1ccc2c(c1)OCO2)c1ccc(S(=O)(=O)N2CCCC2)cc1	CRFR2-BP antag 114
Nc1ccc(S(=O)(=O)Nc2ccc(Cl)nn2)cc1	CRFR2-BP antag 54
O=C1CC(=O)N(Cc2ccco2)C(=O)N1	C-LANA FP 93.8
CCc1nc(NCc2ccccc2)c(C#N)c2c1CCCC2	none
Cc1ccc2[nH]cc(/C=C/c3cc[n+](C)cc3)c2c1	RTF Ca sens act 230
CCCC1=C(C(=O)OCC)C(c2cccnc2)n2nc(C)nc2N1 (centres undefined)	CRFR2-BP antag 114.3
CCCN1CCc2c(sc(NC(=S)NC(=O)c3ccccc3)c2C#N)C1	CRFR2-BP ag 148, RTF Ca sens act 31
COc1ccc(C#Cc2c(-c3ccccc3)n(C)c3ccccc23)cc1	none
COCCCC1CCN(C(=O)c2cc(COc3cc(C)ccc3C)on2)CC1	none
CC1=C(C)/C(=N\OS(=O)(=O)c2ccc(C)cc2)C=CC1=O	CRFR2-BP ag 64
CC(NC(=O)COc1ccc(S(=O)(=O)N2CCOCC2)cc1)c1ccccc1 (centres undefined)	none
Cc1cccc(C)c1NC(=S)Nc1ccc(F)cc1	CRFR2-BP antag 60.0
CCN1CCN(c2cc(N3CCN(C(=O)c4ccco4)CC3)c3c4c(onc24)-c2ccccc2C3=O)CC1	none
COc1cc(C2C(C#N)=C(N)OC3=C2C(=O)CC(C)(C)C3)c([N+](=O)[O-])cc1OC (centres undefined)	none
COC(=O)c1c(NC(=O)CC2Nc3ccccc3NC2=O)sc(C)c1C (centres undefined)	CRFR2-BP antag 53
Cc1cc([N+](=O)[O-])nn1CC(=O)NCc1ccccc1	none
COC(=O)Cn1c(=O)c(=O)n(CC(=O)OC)c2ccccc21	none
Cc1cccc(C(=O)N2c3ccccc3C(=O)OC2c2ccc3c(c2)OCO3)c1 (centres undefined)	CRFR2-BP antag 75
COc1cc(/C=C2\SC(=S)N(NC(=O)c3cccnc3)C2=O)ccc1O	none
COc1cccc(/C=C/C(=O)NCc2cn3cc(Cl)ccc3n2)c1	C-LANA FP 76.7
COc1ccc(CNc2cc([N+](=O)[O-])ccc2OC)cc1	CRFR2-BP antag 89
CCN(CC(=O)Nc1cc(Cl)ccc1C)c1ncnc2sc(C)c(C)c12	none
Fc1ccc(C2=CC(c3cccs3)n3nnnc3N2)cc1 (centres undefined)	none
Cc1ccc(C)c2nc3sc(C(=O)N4CCOCC4)c(N)c3cc12	none
Cc1ccc(C(=O)NC(=S)NNC(=O)c2ccccc2)cc1	CRFR2-BP ag 121
NS(=O)(=O)c1ccc(CNC(=O)C2(c3ccc(Cl)cc3)CC2)cc1	none
COc1cc2cc(C#N)c(SCC(=O)N3CCOCC3)nc2cc1OC	none
Cc1cc(C)n2nc(C(=O)OCC(=O)N3CCC3)nc2n1	none
